About 810 (0.43%) of roughly 190,000 compounds were called active. No stated cut-off is given here; in the data, active means inhibition above about 50%; inactive means the rest. For the sample, actives were picked, then their nearest neighbours and some compounds at random.
target: Mannose-6-phosphate isomerase (Homo sapiens) (UniProt P34949); experiment: MPI enzyme activity inhibition – biochemical, fluorescence intensity, coupled assay, primary screen (AID 1209); settings: purified PMI enzyme, at 20 µM, hits give high values;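 further: plate controls were DMSO vehicle for no effect and wells lacking substrate for full effect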
Sequence (P34949 whole entry, looked up): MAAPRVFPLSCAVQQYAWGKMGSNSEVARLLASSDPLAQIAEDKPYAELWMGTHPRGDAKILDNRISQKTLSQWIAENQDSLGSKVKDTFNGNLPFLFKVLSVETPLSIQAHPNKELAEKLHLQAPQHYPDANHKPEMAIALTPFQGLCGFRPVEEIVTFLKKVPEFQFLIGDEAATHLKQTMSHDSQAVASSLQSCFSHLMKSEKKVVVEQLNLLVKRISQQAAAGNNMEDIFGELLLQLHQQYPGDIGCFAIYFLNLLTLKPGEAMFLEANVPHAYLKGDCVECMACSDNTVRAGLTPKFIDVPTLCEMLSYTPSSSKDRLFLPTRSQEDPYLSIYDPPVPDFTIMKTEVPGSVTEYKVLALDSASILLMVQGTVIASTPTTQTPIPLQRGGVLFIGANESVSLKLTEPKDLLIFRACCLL

| Structure (SMILES) | inhibition |
| --- | --- |
| O=C(CSc1nnc(-c2c[nH]c3ccccc23)o1)c1ccc(-c2ccccc2)cc1 | 9% (inactive) |
| O=C(CSc1ncnc2c1oc1ccccc12)OCc1ccccc1 | 22.9% (inactive) |
| Nc1cc(-c2ccncc2)c[nH]c1=O | 50.4% (active) |
| COc1cc(C(=O)N/N=C/c2ccc(OC)c(CN3CCN(c4ccc(F)cc4)CC3)c2)ccc1O | 22.3% (inactive) |
| CC(C)[C@H]1CN=C2N(CCNC(=O)CCC3CCCCC3)[C@H](Cc3ccc(O)cc3)CN21 | 65.2% (active) |
| O=C(COc1ccc(Cl)cc1)NCC(=O)N/N=C/c1cccs1 | 2.8% (inactive) |
| CCN1C(=O)C2(C(C#N)=C(N)Oc3cc(C)oc(=O)c32)c2ccccc21 (stereo not drawn) | 5.6% (inactive) |
| CCn1cc(C(=O)OCC(=O)c2cc(C)n(-c3cccc(C(F)(F)F)c3)c2C)c(=O)c2ccc(C)nc21 | -6.6% (inactive) |
| Nc1cnn(Cc2ccccc2F)c1 | 18.2% (inactive) |
| COc1cc(C(=O)ON=C2C(C)=CC(=O)C=C2C)cc(OC)c1OC | 59.4% (active) |
| CCCN(CC1CC1)c1nc(N)c2c(N)nc(OC)cc2c1C#N | 47.8% (inactive) |
| O=C(NCCc1c[nH]c2ccccc12)c1cccc(S(=O)(=O)Nc2ccccc2Cl)c1 | 20.2% (inactive) |
| O=C(COC(=O)c1cnccn1)NCc1ccc2c(c1)OCO2 | -15.9% (inactive) |
| O=C(Nc1cc2c(oc1=O)CCCC2=O)c1cccc(Cl)c1 | -17.4% (inactive) |
| O=C(O)c1nn(-c2ccccc2)c(-c2ccccc2)c1C(=O)c1ccccc1 | -12.5% (inactive) |
| C[C@]12CC[C@@H]3c4ccc(O)cc4CC[C@H]3[C@@H]1CC[C@@H]2O | -5.7% (inactive) |
| Cc1nc2ccc(NC(=O)c3ccc(S(=O)(=O)N4CCOCC4)cc3)cc2s1 | 1.9% (inactive) |
| COc1ccc2ccccc2c1C1CC(=O)N2CN(Cc3ccco3)CSC2=C1C#N (stereo not drawn) | 46.4% (inactive) |
| CN=C1C([N+](=O)[O-])=CC=C2C1=NC1(CCCCC1)N2O | 70.6% (active) |
| NC(=O)c1c(NC(=S)Nc2ccc(F)cc2)sc2c1CCCC2 | 18.7% (inactive) |
| O=C(NCc1ccccn1)c1ccc(N2CCCC2)c([N+](=O)[O-])c1 | -10.4% (inactive) |
| CCCC[n+]1c(C)sc2cc(OC)ccc21 | 16.5% (inactive) |
| CC(=O)Nc1ccccc1C(=O)C(=O)Nc1ccc(C)c(F)c1 | 19.9% (inactive) |
| O=C(O)CCC(=O)NNC(=O)CCC(=O)Nc1ccccc1 | 13.6% (inactive) |
| COCC(=O)Nc1nc2ccc(C)cc2s1 | 4.3% (inactive) |
| CCN(CC)S(=O)(=O)c1cccc(C(=O)N/N=C/c2cccc(O)c2O)c1 | 20% (inactive) |

| Structure (SMILES) | inhibition |
| --- | --- |
| COc1ccc(Cc2nnc(N)s2)cc1OC | -1.6% (inactive) |
| Cc1ccc(NC(=S)Nc2cccc3cnccc23)c(C)c1 | 37.8% (inactive) |
| COc1ccccc1NC(=O)c1ccc(NS(=O)(=O)c2ccc(F)c(F)c2F)cc1 | -19.3% (inactive) |
| c1ccc(Cc2nn3c(COc4ccccc4)nnc3s2)cc1 | 53.1% (active) |
| CC(C)CNC(=S)N(Cc1ccco1)Cc1cc2cc3c(cc2[nH]c1=O)OCCO3 | 19.9% (inactive) |
| COCCN1C(=O)Cc2c1nc(N)c1c(N)nc(N3CCN(c4ccc(F)cc4)CC3)c(C#N)c21 | 40.2% (inactive) |
| Fc1cccc(Cl)c1CNc1ccc(N2CCCC2)cc1 | 87.2% (active) |
| Oc1ccc(Cl)cc1C=Nc1ccc2c3c(cccc13)CC2 | 50.8% (active) |
| COc1ccc(NC(=O)C2(c3ccccc3)CCCC2)cc1 | 18.9% (inactive) |
| CN(c1nnc(N)s1)C1CCCCC1 | -8.5% (inactive) |
| CCc1c(C)sc(NC(=O)Cn2nc(C)c([N+](=O)[O-])c2C)c1C(N)=O | 53.3% (active) |
| Cc1cc(C)n2ncnc2n1 | 5.9% (inactive) |
| COC1OC(COC(=O)CNC(=O)OC(C)(C)C)C(O)C(O)C1O (stereo not drawn) | -0.1% (inactive) |
| Cc1cc(-c2ccco2)n(CC(=O)NCc2ccco2)n1 | -9.3% (inactive) |
| CCOC(=O)c1ccc(N=c2ssnc2Cl)cc1 | 66.1% (active) |
| COC(=O)/C(C(C)=O)=C(\C=C\N(C)C)N(C)C | 1% (inactive) |
| COc1cnn(C(C)(C)C)c(=O)c1Cl | -0.3% (inactive) |
| CC(=O)Nc1cccc(C(=O)O)n1 | 6.7% (inactive) |
| COc1ccc(OCc2nnc(SCC(=O)O)n2N)cc1 | 4.6% (inactive) |
| O=C(O)CCC(=O)Nc1ccc(Cc2ccc(NC(=O)CCC(=O)O)c(O)c2)cc1O | -9.3% (inactive) |
| Cc1cccc(N2C(=O)SC(SC(=Nc3ccccc3)Nc3ccccc3)C2=O)c1 (stereo not drawn) | 52.5% (active) |
| COc1ccc(N2CCC(CNC(=S)Nc3cccc(C)c3)C2)cc1 (stereo not drawn) | 44.7% (inactive) |
| COc1cc(-c2nnc(SCc3ccccc3Cl)o2)cc(OC)c1OC | 23.4% (inactive) |
| CCN(CC)S(=O)(=O)c1ccc(NC(=O)COC(=O)CNS(=O)(=O)/C=C/c2ccccc2)cc1 | 5.2% (inactive) |
| O=C(CN1C(=O)COc2ccccc21)NCCCN1CCN(Cc2ccccc2)CC1 | 4.6% (inactive) |
| CCOC(=O)C1CCN(C(=O)COc2ccc(Cl)cc2)CC1 | 0.2% (inactive) |

| Structure (SMILES) | inhibition |
| --- | --- |
| Cc1ccc(/C=C/C(=O)CCC(=O)O)cc1 | -0.7% (inactive) |
| O=c1[nH]c2c(c3c1CCCC3)CCCC2 | 16.2% (inactive) |
| CCN(CC)S(=O)(=O)N1CCC(C(=O)NCCN2CCOCC2)CC1 | -6.8% (inactive) |
| COc1ccc(Cn2c(-c3ccc(Br)cc3)c[n+]3ccccc23)cc1 | -1.6% (inactive) |
| CC(OC(=O)c1cccnc1Cl)C(=O)Nc1ccc2c(c1)OCCO2 (stereo not drawn) | -6.6% (inactive) |
| CCC(C)c1ccccc1NC(=O)Cc1coc2cc3c(cc12)CCC3 (stereo not drawn) | 19.4% (inactive) |
| CCOC(=O)c1c(N)sn(-c2ccccc2C)c1=S | 61.3% (active) |
| CC1=C(C)C(=O)C(CCCCC#CCCCC#CCO)=C(C)C1=O | -13.9% (inactive) |
| COc1c(C(O)CC(C)C)ccc2c1C(=O)OCc1cc(C)cc(O)c1O2 (stereo not drawn) | 23.7% (inactive) |
| Cc1cc(=O)c2ccccc2s1 | -2.5% (inactive) |
| CC(Nc1ccc2c(c1)OCCO2)C(=O)N1CCc2ccccc21 (stereo not drawn) | 6.4% (inactive) |
| CCN1CCN(C(c2cccc(OC)c2)c2sc3nc(C)nn3c2O)CC1 (stereo not drawn) | 2.4% (inactive) |
| NS(=O)(=O)c1ccc(N/N=C/c2ccccc2Br)cc1 | 2% (inactive) |
| O=C1c2ccccc2C(=O)N1CC1c2ccccc2CCN1S(=O)(=O)c1cnc[nH]1 (stereo not drawn) | 7.7% (inactive) |
| COCC(=O)N(C)c1nnc(-c2ccccn2)s1 | 102% (active) |
| CC1=Nn2c(nnc2-c2n[nH]c3c2CCC3)SC1 | 3.5% (inactive) |
| Cc1ccc(NCc2ccccc2O)cc1C | 19.9% (inactive) |
| CN1CCN(NC(=S)Nc2ccc(OC(F)F)cc2)CC1 | -15.1% (inactive) |
| COc1cc(C(=S)N2CCN(c3cccc(Cl)c3)CC2)ccc1O | 58.8% (active) |
| Fc1ccc(NC(=S)Nc2cccc3cnccc23)cc1 | 10.9% (inactive) |
| O=S(=O)(Nc1ccc(Cl)cc1)c1ccc(N2CCOCC2)c(NC(=S)NC2CC2)c1 | 61.3% (active) |
| CC(=O)c1ccc(Nc2cc(C)nc3ccccc23)cc1 | 95.7% (active) |
| CCCCn1c(Cc2ccccc2)nnc1SCC(=O)Nc1cc(C)on1 | 50.8% (active) |
| O=C(Nn1cnnc1)C1CCCN1S(=O)(=O)c1ccc(F)cc1 (stereo not drawn) | -3.3% (inactive) |
| C(=N\n1cnnc1)/c1ccc(OCc2ccccc2)cc1 | -5.7% (inactive) |
| CCN(CC)c1ccc2ccc(=O)oc2c1 | 2.1% (inactive) |

| Structure (SMILES) | inhibition |
| --- | --- |
| Cn1c(Cc2ccccc2)nnc1SCC(=O)Nc1cccc(S(=O)(=O)NC2=NCCCCC2)c1 | 5% (inactive) |
| Cc1ccc(NCc2ccccc2O)cc1 | 13.8% (inactive) |
| CCOC(=O)C1(CCOC)CCN(Cc2ccccc2-c2ccco2)CC1 | 3.5% (inactive) |
| CC1(C)Cc2nc3sc4c(=O)n(Cc5ccccc5)cnc4c3cc2CS1 | -8.6% (inactive) |
| Cc1ccc(/C=C2/SC(=S)N(CCCC(=O)Nc3ccc(O)cc3)C2=O)cc1 | 22.7% (inactive) |
| CC(=O)N(NC(=O)c1ccc(C)cc1)C1CC(=O)N(c2ccccc2Cl)C1=O (stereo not drawn) | -5.8% (inactive) |
| CCOc1ccc(CNc2ccc(N3CCCC3)cc2)cc1 | 85.9% (active) |
| C=CCN(CC=C)C(=O)Nc1ccc2nc(C)sc2c1 | 8.1% (inactive) |
| COc1ccc(-c2cc(C(=O)Nc3cc(S(=O)(=O)N4CCOCC4)ccc3N3CCOCC3)c3ccccc3n2)cc1 | -22.7% (inactive) |
| Cc1ccnn1CC(=O)N/N=C/c1ccc2c(c1)OCO2 | -2.6% (inactive) |
| COc1ccc(CC(NC(C)=O)C(=O)NC2CCN(C(=O)NCc3ccccc3)CC2)cc1OC (stereo not drawn) | -4.4% (inactive) |
| COc1ccccc1N1CCN(CCCCOc2cccc3ccccc23)CC1 | -10.7% (inactive) |
| O=c1[nH]c2cc3c(cc2cc1C(c1nnnn1C1CCCC1)N1CCCc2ccccc21)OCCO3 (stereo not drawn) | 12.8% (inactive) |
| O=C(/C(=N/N=C/c1ccc(O)c(O)c1O)c1ccccc1)c1ccccc1 | 55.5% (active) |
| Cc1cc([N+](=O)[O-])nn1CCCC(=O)NCc1ccc(F)cc1 | -9.8% (inactive) |
| CCOC(=O)CN1CCc2c(C)nc3c(-c4ccc(OC)c(OC)c4)cnn3c21 | 20.1% (inactive) |
| COc1ccc(S(=O)(=O)N2Cc3ccccc3CC2C(=O)O)cc1OC (stereo not drawn) | -6.9% (inactive) |
| CCCC1=C(C(=O)OCC)C(/C=C/c2ccccc2)n2ncnc2N1 (stereo not drawn) | 2.4% (inactive) |
| Cc1cc(C)nc(SCC(=O)c2ccc([N+](=O)[O-])cc2)n1 | -11.2% (inactive) |
| COc1ccc(OC)c(N=C2C(=O)Nc3ccccc32)c1 | 16.4% (inactive) |
| c1ccc(-c2ccc(C3=Nn4c(Cn5nnc6ccccc65)nnc4SC3)cc2)cc1 | 50.3% (active) |
| O=C(NCc1cn2ccccc2n1)c1ccccc1 | -15.8% (inactive) |
| Brc1cccc(-c2n[nH]c(-c3ccccc3)n2)c1 | 18.9% (inactive) |
| CC(=O)c1cnc(-c2ccccc2Cl)s1 | 0.5% (inactive) |
| CC(SCC(=O)Nc1ccc(S(=O)(=O)N2CCCCC2)cc1)C(=O)O (stereo not drawn) | 3.5% (inactive) |
